# High-throughput results (PubChem BioAssay)
# Beta cell apopt – blocks beta cell apoptosis. INS-1E cytokine-induced death, ATP luminescence, 48 h; percent of positive-control rescue, neutral wells zero. protection from apoptosis, % (test concentration not listed). hit rate 0.8% among 300,000. AID 435005;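 active means Every replicate reaches about 75%, or at least half do and their mean reaches it too, limit read from the data; inconclusive means At least half of replicates reach the limit but their mean does not; inactive means Under half of replicates reach the limit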;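 further: 0% = cytokine-treated negative control wells and 100% = positive control rescue; higher means more ATP so stronger rescue from cytokine killing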
# CSC inhib – cancer stem cell inhibition. AID 2717. cancer stem cell-like cells viability, luminescence. inhibition, % at 7.5 µM. hit rate 1.1% among 300,000; in the data active means inhibition above about 75%; inconclusive means no clear call, values can overlap the other calls; tested in HMLE shEcad cells
# Calb FLC – affects C. albicans growth with fluconazole; C. albicans CaCi-2 (fluconazole-resistant clinical isolate) + fluconazole, Alamar Blue growth, 48 h; growth inhibition, % (no concentration beside the values); hit rate 0.57% among 300,000;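 active means growth inhibition above about 58% in most replicates, limit read from the data, passing the limit was not always enough; inconclusive means exactly half the replicates above a set limit; inactive means most replicates below a set limit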;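 further: all wells also contain fluconazole at 8 µg/ml as a sub-toxic cotreatment; 0% = median of DMSO wells and 100% = median of geldanamycin control wells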
# Mdm2-MdmX inh – inhibitors of human Mdm2/MdmX interaction; O15151+Q00987; inhibition, % at 8 µM; SaOS-2 split-luciferase Mdm2/MdmX complementation, luminescence; hit rate 3% among 330,000; AID 485346;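 active means inhibition of at least 50% at 8 µM in the primary screen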
# PP1 counter – PP1-alpha (human) inhibition in PP5 counter-screen; purified PP1alpha, OMFP fluorescence; hit rate 0.9% among 320,000; inhibition, % at 6.7 µM; AID 2235;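 active means inhibition above the mean inhibition of all tested compounds plus 3 SD, computed separately for each screening campaign, cut at about 15% in these data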
# PP5 primary – blocks human protein phosphatase 5 activity. P53041. purified PP5c, OMFP substrate fluorescence. inhibition, % at 6.7 µM. hit rate 0.18% among 320,000;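 active means inhibition above the campaign's mean inhibition across all tested compounds plus 3 SD, cut at about 9.5% in these data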;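 further: 0% = DMSO only and 100% = 100 µM cantharidin control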
# Mdm2 MdmX conf – human Mdm2/MdmX binding inhibition, confirmed. shares compounds with Mdm2-MdmX inh. luminescent assay. inhibition, % at 8 µM. hit rate 55% among 10,000. AID 489028; in the data active means inhibition above about 40%
# FLuc counter – inhibits full-length luciferase, flagging false Mdm2/MdmX hits; inhibition, % at 8 µM; hit rate 77% among 6,200; SaOS-2 full-length luciferase counterscreen, luminescence; shares compounds with Mdm2-MdmX inh;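 active means mean inhibition at 8 µM reaching about 37%, which flags the compound as non-specific, limit read from the data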;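 further: p53-null SaOS-2 cells with luciferase driven by a doxycycline-inducible promoter; compound on cells about two nights before reading with doxycycline added after day one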
# An asterisk follows results filed as active; ? = inconclusive; . = not tested or not shown. In the library only some 4.9% were active in any assay of this set; here they are far more common.
SMILES,Beta cell apopt,CSC inhib,Calb FLC,Mdm2-MdmX inh,PP1 counter,PP5 primary,Mdm2 MdmX conf,FLuc counter
Cc1cnc(NC(=O)CCCc2nc3ccccc3s2)s1,13,6,28,90*,-4,-4,59*,54*
CCOc1ccc(N(C(=O)CNC(=O)c2cccs2)C(C(=O)NCC2CCCO2)c2ccc(OC)c(OC)c2)cc1 (stereo not drawn),-6,-8,-5,-32,-4,-2,.,.
COc1ccc(NC(=O)COC(=O)c2ccc(OCc3ccccc3Cl)c(OC)c2)c(OC)c1,-3,16,0,61*,-3,-1,16,.
COc1ccc(CCn2ccc(O)c(Cc3c(F)cccc3Cl)c2=O)cc1OC,4,2,24,10,-2,-4,.,.
CCOc1cccc(/C=N/NC(=O)c2cccnc2)c1O,35,59,-22,37,-2,0,.,.
COc1cccc(/C=N/NC(=O)c2[nH]nc3c2CCc2ccccc2-3)c1,39,37,-7,56*,1,1,61*,44*
COc1cc(-c2cc(C(=O)Nc3ccc(O)cc3)c3ccccc3n2)cc(OC)c1OC,10,27,6,38,3,3,.,.
CCCNC(=O)c1ccccc1NC(=O)c1ccc2c(c1)NC(=O)C(C)S2 (stereo not drawn),.,45,10,53*,0,3,68*,72*
COCCCNC(=O)c1ccc2c3c(onc13)-c1ccccc1C2=O,19,23,-14,-68,3,3,.,.
COc1cc(C(=O)Nc2nc(C)c(Cc3ccc4c(c3)OCO4)s2)cc(OC)c1OC,43,56,6,79*,-2,2,67*,76*
O=[N+]([O-])c1cccc2c(N3CCCC3)ccnc12,112*,-4,11,52*,-3,-2,26,.
O=C(Nc1ccc(Nc2ccccc2)cc1)c1cc([N+](=O)[O-])ccc1Cl,16,78*,9,54*,2,1,38,.
Cc1cc(NC(=O)CCC(=O)N(Cc2ccccc2)C2(C(=O)NC3CCCCC3)CCCC2)no1,-6,-7,-8,-8,0,1,.,.
CC(C)C(=O)NC(Nc1cc(C(F)(F)F)ccc1Cl)C(Cl)(Cl)Cl (stereo not drawn),1,.,-5,29,12,3,.,.
Cc1cc(C(=O)COC(=O)c2ccccc2O)c(C)n1CC1CCCO1 (stereo not drawn),12,.,.,94*,-1,-1,97*,36
COc1ccc(/C=N/n2cnc3c([nH]c4ccc(F)cc43)c2=O)cc1CSc1ccccn1,53,-13,-3,94*,1,-1,28,.
CC(=O)c1c(C)[nH]c(C(=O)OCC(=O)Nc2cc(Cl)ccc2[N+](=O)[O-])c1C,40,3,9,31,2,2,.,.
COc1ccc(S(=O)(=O)NCC(=O)N(CC(=O)NCc2ccco2)Cc2ccc(F)cc2)cc1,-3,-1,12,12,-4,-2,.,.
COc1ccc(CNc2cc(C)nc3ccc(OC)cc23)cc1,18,-5,-1,52*,3,-8,28,.
Fc1ccccc1C1c2[nH]c3ccccc3c2CCN1CCCn1cccn1 (stereo not drawn),-4,-4,-8,59*,-1,-1,22,.
C[C@]12c3[nH]c4cc(-c5ccco5)ccc4c3CCN1C(=O)[C@@H](CC(=O)NCC13CC4CC(CC(C4)C1)C3)C[C@@H]2C(=O)N1CCCCC1,.,.,.,78*,.,.,12,.
CCC(=O)N1CCc2cc(S(=O)(=O)NC(Cc3ccccc3)C(=O)O)ccc21 (stereo not drawn),-3,-7,-5,29,-3,0,.,.
Cc1[nH]c2ccccc2c1CCNC(=O)c1ccc2c(c1[N+](=O)[O-])C(=O)c1ccccc1C2=O,10,24,33,69*,1,0,20,.
O=C1NC[C@H](c2ccccc2)OC(=O)[C@H](Cc2ccc(F)cc2)CC/C=C/C[C@H]1CC(=O)N(CCO)Cc1ccccc1,2,15,.,78*,.,.,68*,55*
O=C(NCCN1C(=O)S/C(=C\c2ccc(Cl)c(Cl)c2)C1=O)c1cnccn1,-5,7,2,-6,0,0,.,.
CCOc1ccccc1C1CC(=O)Nc2cc(C)c(C)cc21 (stereo not drawn),8,32,-4,57*,3,4,59*,54*
CCOc1cccc(/C=C/c2ccc3cccc(O)c3n2)c1O,36,57,-4,67*,12,0,-36,.
CC(Nc1cccc2ccccc12)C(=O)N/N=C/c1ccc([N+](=O)[O-])cc1 (stereo not drawn),2,-4,0,2,3,2,.,.
